Compound activity deposited in PubChem BioAssay by National Center for Advancing Translational Sciences (NCATS).
D1 ag: activates the human D1 dopamine receptor | activation, % at 2 µM | AID 504660 | HEK293 T-REx D1 cells, calcium flux, agonist mode | actives 1% (n = 360,000); note: 0% is about no effect
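Agonism was scored from calcium flux recorded over 180 s (1 read/s) after pintool compound addition, following a 10-cycle baseline. Cells were inducible force-coupled HEK293 TREx D1, plated overnight at 30 C and loaded with no-wash calcium dye.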
D1 antagonist: antagonists of human D1 dopamine receptor; P21728; HEK293 TREx D1 cells, calcium flux, dopamine EC80; hits give low values; activity change, negative = inhibition, % at 10 µM; actives 3.2% (n = 360,000); AID 504652; in the data active = activity change below about -30%; note: % is set by controls: 0 for no effect and ±100 for the full control effect
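Compound effects on dopamine-evoked calcium signalling were measured in tetracycline-induced HEK293 Trex D1 cells. Dopamine at EC80 followed a 180 s compound pre-read, and fluorescence was tracked kinetically for 180 s more.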
TRHR PAM: TRH receptor (human) allosteric enhancement; enhancement, % at 2 µM; actives 0.66% (n = 360,000); TRHR cells, fluo-8 calcium fluorescence, EC20 TRH enhancement; AID 493056; in the data active = enhancement above about 30%; note: 0% is about no effect
Target sequence (P34981 whole entry, looked up): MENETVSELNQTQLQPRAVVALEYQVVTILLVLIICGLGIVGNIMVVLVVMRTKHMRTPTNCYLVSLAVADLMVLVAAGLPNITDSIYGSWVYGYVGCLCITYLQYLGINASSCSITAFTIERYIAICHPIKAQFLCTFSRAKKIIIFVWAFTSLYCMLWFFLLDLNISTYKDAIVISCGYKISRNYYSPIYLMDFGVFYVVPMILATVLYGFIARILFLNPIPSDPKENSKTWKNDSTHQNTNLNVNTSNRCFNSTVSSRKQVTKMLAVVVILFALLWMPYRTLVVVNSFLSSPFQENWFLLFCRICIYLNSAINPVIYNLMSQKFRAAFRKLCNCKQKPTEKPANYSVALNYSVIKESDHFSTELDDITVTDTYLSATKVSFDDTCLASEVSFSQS
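Enhancer read-out: after compound pinning and an initial kinetic agonist-mode read, an EC20 of TRH (10 nM final) was injected and fluo-8 calcium signal (Ex 480/Em 530) followed at 1 s/cycle for 100 cycles in TRHR-expressing cells.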
LDHA block: LDHA (human) enzyme inhibition; P00338; purified LDHA, NADH/diaphorase-resazurin fluorescence; hits give low values; activity change, % (values are at about 110 or 230 µM); actives 0.15% (n = 480,000); in the data active = activity change below about -30%;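 note: plate controls were DMSO wells for no effect and wells without enzyme for full effect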
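LDH5 2 nM; NADH 0.06 mM, pyruvate 0.2 mM; 200 mM Tris pH 7.4, EDTA, Tween-20; 5 min RT. Detection: diaphorase 0.133 mg/mL + resazurin 37 µM, fluorescence ex540/em590 at 0 and 20 min; normalized to enzyme-free and DMSO wells.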
TRHR ag: agonists of human TRH receptor. P34981. TRHR cells, calcium flux fluo-8, FDSS agonist mode. activation, % at 2 µM. actives 0.18% (n = 360,000). AID 493084; note: 0% is about no effect
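TRHR-expressing cells, plated overnight in medium with 10% serum, were loaded with fluo-8 calcium dye at room temperature. After a 10 s baseline, library compound was pin-added and calcium release was recorded kinetically (ex 480/em 530) as agonist response.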
D1 PAM: enhances dopamine response at the human D1 receptor; P21728; HEK293 TREx D1 cells, calcium flux, dopamine EC20 potentiation; actives 0.036% (n = 360,000); potentiation, % at 10 µM; in the data active = potentiation above about 30%; note: 0% is about no effect
* hit, by the source's call; / = not tested or not shown. Most compounds without a hit are left out; they make up all but 3.6% or so of the library. Cut-off read from the data, not from the text of the source, unless noted: active = activation above about 30%; inactive = the rest.

SMILES	D1 ag	D1 antagonist	TRHR PAM	LDHA block	TRHR ag	D1 PAM
CCCCCc1c(C)nc(Nc2nc(C)c3cccc(OC)c3n2)[nH]c1=O	/	/	/	18.3	/	/
COC(=O)c1ccc(S(=O)(=O)NC(C)(C)C)n1C	1.8	-36.8*	-4.6	-13.3	-0.4	1.4
CCOc1ccccc1N(CC(=O)N1CCc2ccccc2C1)S(=O)(=O)c1ccccc1	2.2	-18.2	-0.6	-9.1	-0.3	-1.3
Cn1nc(C(C)(C)C)cc1NC(=O)c1ccccc1F	/	/	/	2.7	/	/
O=C(Nc1ccc2c(c1)CCCN2C(=O)c1cccs1)c1ccccc1	2.3	-27.9	-4.8	1.5	-0.8	-5.4
CN(C)S(=O)(=O)N(CC(=O)Nc1ccc(Cl)cc1)c1ccccc1	/	/	/	1.0	/	/
O=C1COc2ccc(C(=O)COC(=O)CCSc3ccccc3)cc2N1	11.1	-30.7*	-8.6	0.2	-0.8	-2.9
Cc1ccc(S(=O)(=O)N(CC(=O)Nc2c(C)cccc2C)c2cccc(Cl)c2)cc1	1.1	-85.4*	-9.0	-7.9	-1.6	1.2
CC(C)(C)NC(=O)CC1(C(=O)NCc2ccc(F)cc2)CCCC1	/	/	/	1.2	/	/
COc1ccc(N2CCN(c3ncnc4c3nc3n4CCCCC3)CC2)cc1	9.3	-35.1*	0.5	-7.9	-0.5	-4.5
COc1ccc(Cl)cc1NC(=O)CNc1ccccc1N1CCOCC1	2.7	-34.9*	-0.3	-4.3	0.2	-6.4
CC1=C(C(=O)OC2CCCCCC2)C(c2ccc(C)o2)C2=C(CCCC2=O)N1 (stereo not drawn)	-1.6	-32.9*	-5.4	1.1	0.0	-8.8
CCn1c(Br)nc2c1c(=O)n(C)c(=O)n2C	/	/	/	0.9	/	/
O=C(Nc1ccc(Cl)c(Cl)c1)C1CCCCC1	7.9	-32.1*	-7.1	-4.7	-0.2	-7.8
O=C1CCC(=O)N1CN(Cc1ccco1)CN1C(=O)CCC1=O	1.0	-77.4*	-7.3	-1.4	0.0	-6.3
COc1ccc(N2CCCCS2(=O)=O)cc1S(=O)(=O)N1CCC2(CC1)OCCO2	/	/	/	-1.6	/	/
Cc1nc(NCc2ccccc2)c2cc[nH]c2n1	5.5	-33.9*	8.1	-7.9	0.0	-1.9
CC(=O)N1N=C(c2ccc(C)cc2)OC1c1cccnc1 (stereo not drawn)	0.7	-31.8*	1.1	0.3	-0.2	-2.2
Cc1ccccc1C1CC(c2ccccc2)Nc2ncnn21 (stereo not drawn)	5.4	7.9	12.1	0.9	-0.7	/
Nc1c(C(=O)Nc2cccc(Cl)c2)sc2nc3c(cc12)CN(Cc1ccccc1)CC3	3.2	-1.5	33.3*	-2.4	0.5	3.2
COc1cccc(-c2ccc(NC(=O)C3CCCN(Cc4cnn(C)c4)C3)cc2)c1 (stereo not drawn)	32.5*	1.2	27.9	-1.2	6.2	-6.5
COc1cc(OC)cc(C(=O)N2CCN(C(=O)c3ccc(-c4ccccc4)cc3)CC2)c1	0.5	-1.1	36.1*	-3.2	0.0	2.6
Cc1cc(/C=N/n2cnnc2)c(C)n1-c1ccc(Cl)cc1Cl	15.1	-34.9*	-5.9	0.4	1.0	-5.3
O=Cc1cn[nH]c1-c1cc2ccccc2o1	/	/	/	-3.4	/	/
CC(Sc1nc2cc(Cl)ccc2n1C)C(=O)NCc1ccc2c(c1)OCO2 (stereo not drawn)	/	/	/	2.5	/	/
SMILES	D1 ag	D1 antagonist	TRHR PAM	LDHA block	TRHR ag	D1 PAM
O=C(Nc1ccc(NC(=O)c2cc3ccccc3o2)cc1)c1ccc2c(c1)OCCO2	3.2	-42.8*	3.5	-7.9	-0.6	0.9
Cc1cc(C)cc(NC(=O)CSc2nc(N)c(NC(=O)c3cccs3)c(=O)[nH]2)c1	-2.2	18.3	3.4	-32.4*	-0.1	-0.8
O=C(Cc1ccccc1)NCCc1cccc(Cl)c1	27.3	-55.2*	6.0	-5.8	-1.0	-8.1
CCCCCCc1ccc(Nc2cccc(C)c2)cc1O	/	/	/	-7.6	/	/
O=C(c1ccccc1)N1CCC(CC2CC(c3cccc(Br)c3)=NO2)(C(=O)NCC2CCCCC2)CC1 (stereo not drawn)	1.6	-53.2*	-5.3	-10.9	-0.6	-9.3
CCOc1ccc2[nH]c(=O)c(CN(Cc3ccc(F)cc3)C(=O)N3CCCC3)cc2c1	2.0	0.2	8.2	4.2	0.1	-5.9
COc1cccc(CNC(=O)C2CCN(S(=O)(=O)c3cnc[nH]3)CC2)c1	4.9	-39.1*	-2.8	-2.8	0.5	-0.6
CC(C)(C)c1ccc(C(=O)C[n+]2ccccc2Cl)cc1	/	/	/	-51.9*	/	/
O=C1C(C=NCCCN2CCOCC2)=C(O)c2ccccc21	1.6	-36.9*	0.7	0.4	0.1	-8.1
Cc1sc2ncn(CC(=O)NCC3COc4ccccc4O3)c(=O)c2c1S(=O)(=O)N1CCCCC1 (stereo not drawn)	1.7	-36.8*	-11.2	-8.4	-0.5	2.4
NS(=O)(=O)c1ccc(NC(=S)N2CCN(c3ccccc3Cl)CC2)cc1	4.7	-40.0*	22.1	-2.7	0.6	-8.1
CC1CCc2nc(NC(=O)c3ccc(N4C(=O)CCC4=O)cc3)sc2C1 (stereo not drawn)	2.4	7.0	9.8	-5.6	0.1	0.1
Cc1cc(O)ccc1N/C=C1\CCCC1=O	6.9	15.8	2.6	18.4	0.2	1.5
Cc1ccc(S(=O)(=O)N2CCOCC2)cc1NC(=O)CNCc1cccnc1	3.5	-20.0	-4.4	-40.2*	-0.8	-0.9
CCOc1ccccc1N(CC(=O)N1CCOCC1)S(=O)(=O)c1ccccc1	1.8	-1.1	5.3	-4.3	82.9*	-2.7
Cn1cc(CN2CCCC(C(=O)Nc3cccc(-c4cc5ccccc5[nH]4)c3)C2)cn1 (stereo not drawn)	11.7	-18.6	2.8	-2.8	1.4	-8.5
COc1ccc(-n2nc(C(=O)Nc3cccc(Cl)c3)c3c4ccccc4n(C)c3c2=O)cc1Cl	1.7	-32.5*	-0.6	-6.5	0.0	1.6
O=C(NCCc1ccccn1)c1ccc2c(c1)-c1ccccc1C2	/	/	/	-4.0	/	/
Cc1cccc(C)c1NC(=O)C1CSC2(C)CCC(=O)N12 (stereo not drawn)	24.2	12.8	2.3	0.6	0.2	-10.5
CCc1nc(C)ccc1OCC(=O)NCCCN(C)C	16.2	-9.8	22.0	-32.8*	-0.3	-6.3
Nc1ccc(NC(=S)Nc2ccccc2)cc1	-1.8	-56.9*	-4.3	-0.6	0.4	-1.4
Cc1ccc(OCCN2CCN(c3nc(NCc4ccco4)c4ccccc4n3)CC2)cc1	7.1	-32.8*	0.0	2.8	0.4	-10.3
CCOC(=O)c1nc(Nc2cccc(C)c2C)c2ccccc2n1	/	/	/	-2.3	/	/
Cc1cc(NS(=O)(=O)c2ccc(NS(=O)(=O)c3ccc(Br)cc3)cc2)no1	0.9	4.6	33.4*	-12.5	-0.1	0.5
